Results: the supplement of paper PMC10127200
Structures can show the parent of a compound that is named as a salt.

Tests used:
Assay in all cases: Euclidean distance of Cell Painting phenotypic profile (signed KS, 77 features) to DMSO centroid (dimensionless distance); 5 or 10 uM (library dependent); higher = stronger phenotypic change vs DMSO (phenoactivity)
Conditions in all cases: 48 h
[1] = tested on: 786-O
How it was run: (§1)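 Phenoactivity is computed as Euclidean distance to the median vehicle profile. The profiles, drawn from 77 Harmony features scored as signed Kolmogorov-Smirnov statistics versus same-plate vehicle wells, were corrected for plate position, correlation-weighted and replicate-averaged at the top dose. Stained cells were imaged confocally at 20X (9 fields/well) after 48 h with library compounds at 10 or 5 uM, 0.1% DMSO final, in five cancer lines and a healthy fibroblast line.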

[2] = tested on: A549
How it was run: as §1

[3] = tested on: DU145
How it was run: as §1

[4] = tested on: FB
How it was run: as §1

[5] = tested on: HEPG2
How it was run: as §1

[6] = tested on: OVCAR4
How it was run: as §1

SMILES	Euclidean distance [1]	Euclidean distance [2]	Euclidean distance [3]	Euclidean distance [4]	Euclidean distance [5]	Euclidean distance [6]
OC1CN(CCCOCCc2ccc3sccc3c2)C1 [Edonerpic maleate]	0.947	0.582	0.87	1.18	0.525	0.97
OC[C@@H](O)[C@@H](O[C@@H]1O[C@H](CO)[C@H](O)[C@H](O)[C@H]1O)[C@H](O)[C@@H](O)CO [Lactitol]	0.637	0.843	0.537	0.733	0.29	1.17
CN/C(=N\CCSCc1nc[nH]c1C)NC#N [Cimetidine]	0.94	0.861	0.762	0.864	0.95	1.25
COc1ccc2c(c1)C(=O)N(CCc1ccc(S(=O)(=O)NC(=O)NC3CCCCC3)cc1)C(=O)C2(C)C [Gliquidone]	1.02	0.773	1.03	1.06	3.11	0.973
OC1(c2ccc(Cl)c(C(F)(F)F)c2)CCN(CCCC(c2ccc(F)cc2)c2ccc(F)cc2)CC1 [Penfluridol]	4.2	4.66	5.91	3.4	4.97	4.03
NCC(=O)O [Glycine]	1.61	0.971	0.929	1	0.776	1.93
COc1ccc(CN2CCN(C(c3ccc(F)cc3)c3ccc(F)cc3)CC2)c(OC)c1OC [Lomerizine HCl]	0.896	1.09	0.808	1.17	1.31	0.83
Cc1[nH]c(=O)c(C#N)cc1-c1ccncc1 [Milrinone]	0.957	0.855	0.761	0.918	0.762	0.888
N#Cc1ccc(Oc2ccc3c(c2)COB3O)cc1 [Crisaborole (AN2728)]	1.25	1	0.832	0.837	2.52	1.91
COc1cnc(-n2cnc(C)n2)c2[nH]cc(C(=O)C(=O)N3CCN(C(=O)c4ccccc4)CC3)c12	1.35	0.841	0.792	0.569	1.32	0.969
CNC(=O)c1cc(Oc2ccc(NC(=O)Nc3ccc(Cl)c(C(F)(F)F)c3)cc2)ccn1 [Sorafenib]	2.08	2.51	1.74	1.78	2.93	2.28
CCCSc1ccc2[nH]c(NC(=O)OC)nc2c1 [Albendazole]	2.6	2.42	2.81	2.49	2.15	2.48
CN(C)CCN1C(=O)c2cccc3cc(N)cc(c23)C1=O [Amonafide]	3.45	4	2.47	3.29	4.06	3.48
CCN(CC)CCNC(=O)c1c(C)[nH]c(/C=C2\C(=O)Nc3ccc(F)cc32)c1C [Sunitinib]	3.58	3.66	2.98	4.34	3.3	2.86
CCN1CCN(c2ccc(Nc3cc(N(C)C(=O)Nc4c(Cl)c(OC)cc(OC)c4Cl)ncn3)cc2)CC1 [BGJ398 (NVP-BGJ398|Infigratinib)]	3.87	4	2.87	3.62	2.39	4.1
N#CCNC(=O)c1ccc(-c2ccnc(Nc3ccc(N4CCOCC4)cc3)n2)cc1 [Momelotinib (CYT387)]	2.83	3.71	3.36	3.49	2.74	2.48
Cc1cn([C@H]2O[C@@H](CO)[C@H](O)[C@H]2F)c(=O)[nH]c1=O [Clevudine]	1.08	0.649	1.79	0.837	0.504	1.03
O=c1ccn([C@@H]2O[C@H](CO)[C@@H](O)[C@H]2O)c(=O)[nH]1 [Uridine]	1.22	0.801	0.955	0.869	1.9	0.863
CCCOC(C(=O)OC1CCN(C)CC1)(c1ccccc1)c1ccccc1 [Propiverine hydrochloride]	1.73	1.08	1.34	1.33	1.39	1.35
CN(C)C(=O)[C@H](O)[C@H](Cc1ccccc1)NC(=O)c1cc2cc(Cl)ccc2[nH]1	0.476	0.757	0.712	1.01	1.05	0.908
Nc1nccc2c1ncn2C1C=C(CO)C(O)C1O (stereo not given) [3-Deazaneplanocin A (DZNeP)]	2.28	1.27	1.19	2.71	1.23	1.72
Cc1cn(-c2cc(NC(=O)c3ccc(C)c(Nc4nccc(-c5cccnc5)n4)c3)cc(C(F)(F)F)c2)cn1 [Nilotinib (AMN-107)]	2.33	3.94	3.46	2.13	1.09	1.8
CCn1nc(C(=O)O)c(=O)c2cc3c(cc21)OCO3 [Cinoxacin]	1.03	1.18	0.942	1.56	0.617	1
Cc1cc(Nc2nc(N[C@@H](C)c3ccc(F)cc3)c(C#N)cc2F)n[nH]1	3.5	3.48	2.73	2.42	2.18	2.77
COc1cc(OC)c2c(=O)[nH]c(-c3cc(C)c(OCCO)c(C)c3)nc2c1 [Apabetalone (RVX-208)]	1.25	0.468	1.25	0.996	0.48	0.642

SMILES	Euclidean distance [1]	Euclidean distance [2]	Euclidean distance [3]	Euclidean distance [4]	Euclidean distance [5]	Euclidean distance [6]
CCS(=O)(=O)Nc1ccc2c(c1)/C(=C(/Nc1ccc(CN3CCCCC3)cc1)c1ccccc1)C(=O)N2 [Hesperadin]	3.36	3.8	2.47	3.41	2.69	3.25
CCCN(CCC)CCc1cccc2c1CC(=O)N2 [Ropinirole HCl]	1.32	1.01	0.736	1.3	0.483	1.2
S=c1nc[nH]c2nc[nH]c12 [6-Mercaptopurine (6-MP) Monohydrate]	1.29	0.49	0.673	0.989	1.81	0.591
Cc1ncc(-c2ccnc(Nc3ccc(S(C)(=O)=O)cc3)n2)n1C(C)C	2.6	3.78	3.05	3.19	3.09	3.43
CC(C)(C)C(=O)OCOP(=O)(COCCn1cnc2c(N)ncnc21)OCOC(=O)C(C)(C)C [Adefovir Dipivoxil]	2.81	2.71	2.07	2.73	3.97	3.18
CC(C)(C)c1cc(NC(=O)Nc2ccc(-c3cn4c(n3)sc3cc(OCCN5CCOCC5)ccc34)cc2)no1 [Quizartinib (AC220)]	3.28	2.67	1.42	1.43	2.93	1.37
CC/C(=C(\c1ccccc1)c1ccc(OCCN(C)C)cc1)c1ccccc1 [Tamoxifen Citrate]	1.05	2.39	1.36	1.45	1.5	1.36
COC1=CC(=O)C[C@@H](C)[C@]12Oc1c(Cl)c(OC)cc(OC)c1C2=O [Griseofulvin]	0.605	0.678	0.803	1.48	0.745	0.81
O=C(O)CCc1ccc(NCc2cccc(Oc3ccccc3)c2)cc1	1.31	1.43	1.69	1.47	1.25	1.53
O=C(NC1CCOCC1)c1ccc(-c2cc(-c3c[nH]nc3-c3ccccn3)ccn2)cc1	1.22	0.965	0.674	1.3	1.01	0.73
Oc1c(I)cc(Cl)c2cccnc12 [Clioquinol]	1.29	1.03	1.05	1.37	0.894	1.24
CCCCCc1ccc(C)cc1O [Amylmetacresol]	0.732	0.727	0.517	0.859	0.412	0.661
Cc1cc(Nc2ncnc3ccc(-c4ccc(CNCCS(C)(=O)=O)o4)cc23)ccc1Oc1ccn2ncnc2c1 [HER2-Inhibitor-1]	1.06	0.771	1.08	1.37	1.3	1.22
OC[C@H]1O[C@@H](c2ccc(Cl)c(Cc3ccc(O[C@H]4CCOC4)cc3)c2)[C@H](O)[C@@H](O)[C@@H]1O	0.965	0.753	1.39	0.912	0.52	0.801
NC(=O)NC1NC(=O)NC1=O (stereo not given) [Allantoin]	0.856	0.693	1.19	0.801	3.52	1.68
CC[C@]12CCCN3CCc4c(n(c5ccccc45)[C@@](O)(C(=O)OC)C1)[C@@H]32 [Vincamine]	1.3	1.33	0.578	0.795	0.91	1.18
NC(=O)/C(=C/n1cnc(-c2cc(C(F)(F)F)cc(C(F)(F)F)c2)n1)c1cncnc1 [Eltanexor (KPT-8602)]	2.1	3.48	2.69	4.12	2.35	3.66
CN(C)c1ccc(O)c2c1C[C@H]1C[C@H]3[C@H](N(C)C)C(O)=C(C(N)=O)C(=O)[C@@]3(O)C(O)=C1C2=O [Minocycline HCl]	1.46	1.38	1.2	1.33	0.637	1.14
Cc1cc(C2CCCCC2)n(O)c(=O)c1 [Ciclopirox]	2.74	2.85	2.81	3.29	3.45	3.51
CC(=O)NS(=O)(=O)c1ccc(N)cc1 [Sulfacetamide]	1.08	0.619	1.45	1.07	0.298	1.01
CC(C)c1cc(C(C)C)c(CC(=O)NS(=O)(=O)Oc2c(C(C)C)cccc2C(C)C)c(C(C)C)c1 [Avasimibe]	4.24	1.79	0.813	0.86	0.752	0.819
c1ccc([C@H]2CN3CCSC3=N2)cc1 [Levamisole hydrochloride]	0.976	0.704	1.37	0.953	0.417	1.23
OCC(O)CN1CCN(c2ccccc2)CC1 (stereo not given) [Dropropizine]	1.11	1.8	1.39	1.1	0.735	1.98
CCOc1ccc(Cc2cc([C@@H]3O[C@H](SC)[C@@H](O)[C@H](O)[C@H]3O)ccc2Cl)cc1 [Sotagliflozin (LX4211)]	1.32	1.07	1.9	0.889	0.553	0.781
CCCC(=O)Nc1ncnc2c1ncn2[C@@H]1O[C@@H]2COP(=O)(O)O[C@H]2[C@H]1OC(=O)CCC [Dibutyryl-cAMP (Bucladesine)]	1.05	0.792	0.663	0.745	0.883	1.53
